# From PubChem BioAssay (NCATS)
# Records with an inconclusive call do not appear. Calls of active or inactive are those of the source. The call rests on the fitted dose curve; in most records, active means well fitted curve in the direction sought with a large enough effect; inconclusive means small, poorly fitted or top-dose-only effect, or another doubt; inactive means no such curve, though single readings can be large; an effect the other way counts as inactive or inconclusive.
# Key:
# [1] = Quantitative High-Throughput drug screen in 47 multiple myeloma cell lines against the NCATS MIPE library collection: FR4_PLB cell viability assay (AID 1918924; further: nearly all actives have a fitted effect of over 35% in size); details: FR4_PLB myeloma cells viability, CellTiter-Glo ATP, 48 h; series mostly up to 45.8 µM
# Outline: (§1)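 Luminescent ATP measurement with CellTiter-Glo gives viability, scaled between DMSO-only wells (100%) and media-only wells (0%). Cells, 500 per well, faced library compounds for 48 hours at 37C.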
# [2] = Quantitative High-Throughput drug screen in 47 multiple myeloma cell lines against the NCATS MIPE library collection: Delta47_JCRB cell viability assay (AID 1918925; further: nearly all actives have a fitted effect of over 45% in size); details: Delta47 myeloma viability, CellTiter-Glo ATP, 48 h; series mostly up to 45.8 µM
# Outline: as §1
# [3] = Quantitative High-Throughput drug screen in 47 multiple myeloma cell lines against the NCATS MIPE library collection: EJM_DSMZ cell viability assay (AID 1918926; further: nearly all actives have a fitted effect of over 30% in size); details: EJM myeloma cell viability, CellTiter-Glo ATP, 48 h; series mostly up to 45.8 µM
# Outline: as §1
# [4] = Quantitative High-Throughput drug screen in 47 multiple myeloma cell lines against the NCATS MIPE library collection: AMO1_DSMZ cell viability assay (AID 1918927; further: nearly all actives have a fitted effect of over 30% in size); details: AMO1 myeloma cells viability, CellTiter-Glo ATP luminescence, 48 h; series mostly up to 45.8 µM
# Outline: as §1
# [5] = Quantitative High-Throughput drug screen in 47 multiple myeloma cell lines against the NCATS MIPE library collection: ARP1_JJKsccF8 cell viability assay (AID 1918928; further: nearly all actives have a fitted effect of over 40% in size); details: ARP1 myeloma cells viability, CellTiter-Glo ATP, 48 h; series mostly up to 45.8 µM
# Outline: (§2)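 ATP readout (CellTiter-Glo), 48 h drug incubation, 37 °C/5% CO2, 500 cells per well; normalisation to DMSO (100%) and media-only (0%) controls.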
# [6] = Quantitative High-Throughput drug screen in 47 multiple myeloma cell lines against the NCATS MIPE library collection: ARD_JJKsccE7 cell viability assay (AID 1918929); details: ARD myeloma cell line viability, CellTiter-Glo, 48 h; series mostly up to 45.8 µM
# Outline: as §1
# [7] = Quantitative High-Throughput drug screen in 47 multiple myeloma cell lines against the NCATS MIPE library collection: Karpas620_DSMZ cell viability assay (AID 1918959); details: Karpas620 myeloma viability, CellTiter-Glo ATP luminescence, 48 h; series mostly up to 45.8 µM; further: nearly all actives have a fitted effect of over 30% in size
# Outline: as §1
# [8] = Quantitative High-Throughput drug screen in 47 multiple myeloma cell lines against the NCATS MIPE library collection: KMM1_JCRB cell viability assay (AID 1918960); details: KMM1 myeloma viability, CellTiter-Glo ATP luminescence, 48 h; series mostly up to 45.8 µM; further: nearly all actives have a fitted effect of over 30% in size
# Outline: as §2
# [9] = Quantitative High-Throughput drug screen in 47 multiple myeloma cell lines against the NCATS MIPE library collection: KHM11_PLB cell viability assay (AID 1918962); details: KHM11 myeloma cell viability, CellTiter-Glo ATP luminescence, 48 h; series mostly up to 45.8 µM; further: nearly all actives have a fitted effect of over 35% in size
# Outline: as §1
# [10] = Quantitative High-Throughput drug screen in 47 multiple myeloma cell lines against the NCATS MIPE library collection: JIM3_ECACC cell viability assay (AID 1918963; further: nearly all actives have a fitted effect of over 35% in size); details: JIM3 myeloma viability, CellTiter-Glo ATP, 48 h; series mostly up to 45.8 µM
# Outline: as §1
# [11] = Quantitative High-Throughput drug screen in 47 multiple myeloma cell lines against the NCATS MIPE library collection: JIM1_ECACC cell viability assay (AID 1918964); details: JIM1 myeloma viability, CellTiter-Glo ATP luminescence, 48 h; series mostly up to 45.8 µM
# Outline: as §1
# [12] = Quantitative High-Throughput drug screen in 47 multiple myeloma cell lines against the NCATS MIPE library collection: INA6_PLB cell viability assay (AID 1918965; further: nearly all actives have a fitted effect of over 55% in size); details: INA6 myeloma viability, CellTiter-Glo ATP luminescence, 48 h; series mostly up to 45.8 µM
# Outline: (§3)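 Steps: seed 500 cells per well; pin-transfer MIPE 4.0 library; incubate 48 h at 37C, 5% CO2, humidified; add CellTiter-Glo, 5 min room temperature; read luminescence.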
# [13] = Quantitative High-Throughput drug screen in 47 multiple myeloma cell lines against the NCATS MIPE library collection: JJN3_DSMZ cell viability assay (AID 1918966; further: nearly all actives have a fitted effect of over 50% in size); details: JJN3 myeloma cells viability, CellTiter-Glo ATP, 48 h; series mostly up to 45.8 µM
# Outline: as §1
# [14] = Quantitative High-Throughput drug screen in 47 multiple myeloma cell lines against the NCATS MIPE library collection: H1112_PLB cell viability assay (AID 1918967; further: nearly all actives have a fitted effect of over 30% in size); details: H1112 myeloma cells viability, ATP luminescence, 48 h; series mostly up to 45.8 µM
# Outline: as §1
# [15] = Quantitative High-Throughput drug screen in 47 multiple myeloma cell lines against the NCATS MIPE library collection: Karpas25_ECACC cell viability assay (AID 1918968; further: nearly all actives have a fitted effect of over 35% in size); details: Karpas25 myeloma viability, CellTiter-Glo ATP, 48 h; series mostly up to 45.8 µM
# Outline: as §1
# [16] = Quantitative High-Throughput drug screen in 47 multiple myeloma cell lines against the NCATS MIPE library collection: KMS27_JCRB cell viability assay (AID 1918970); details: KMS27 myeloma cells, CellTiter-Glo ATP viability, 48 h; series mostly up to 45.8 µM; further: nearly all actives have a fitted effect of over 30% in size
# Outline: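 ATP-based viability (CellTiter-Glo luminescence) is measured in cells treated 48 h with approved and investigational drugs at 37 °C. Controls are DMSO-only wells for full viability and media-only wells for none.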
# [17] = Quantitative High-Throughput drug screen in 47 multiple myeloma cell lines against the NCATS MIPE library collection: KMS12BM_JCRB cell viability assay (AID 1918971); details: KMS12BM myeloma viability, CellTiter-Glo ATP, 48 h; series mostly up to 45.8 µM; further: nearly all actives have a fitted effect of over 35% in size
# Outline: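 qHTS of the MIPE 4.0 collection: 500 myeloma cells/well, 48 h drug exposure at 37C in 5% CO2, then CellTiter-Glo for 5 min at room temperature before luminescence reading.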
# [18] = Quantitative High-Throughput drug screen in 47 multiple myeloma cell lines against the NCATS MIPE library collection: KMS12PE_JCRB cell viability assay (AID 1918972); details: KMS12PE myeloma viability, CellTiter-Glo ATP, 48 h; series mostly up to 45.8 µM; further: nearly all actives have a fitted effect of over 30% in size
# Outline: as §3
# [19] = Quantitative High-Throughput drug screen in 47 multiple myeloma cell lines against the NCATS MIPE library collection: KMS20_JCRB cell viability assay (AID 1918973); details: CellTiter-Glo ATP, 48 h; series mostly up to 45.8 µM; further: nearly all actives have a fitted effect of over 45% in size
# Outline: as §1
# [20] = Quantitative High-Throughput drug screen in 47 multiple myeloma cell lines against the NCATS MIPE library collection: Karpas417_ECACC cell viability assay (AID 1918961); details: Karpas417 myeloma viability, CellTiter-Glo ATP luminescence, 48 h; viability (% of DMSO): at 45.8 µM (top of the series)
# Outline: as §3
# Potency means the concentration at half of the fitted maximal effect.
Structure (SMILES),Potency [1],Potency [2],Potency [3],Potency [4],Potency [5],Potency [6],Potency [7],Potency [8],Potency [9],Potency [10],Potency [11],Potency [12],Potency [13],Potency [14],Potency [15],Potency [16],Potency [17],Potency [18],Potency [19],Potency [20]
CC(C)c1cc(C(=O)N2Cc3ccc(CN4CCN(C)CC4)cc3C2)c(O)cc1O,296 nM (active),296 nM (active),1480 nM (active),132 nM (active),209 nM (active),93.5 nM (active),166 nM (active),105 nM (active),93.5 nM (active),187 nM (active),74.3 nM (active),118 nM (active),209 nM (active),5260 nM (active),166 nM (active),132 nM (active),264 nM (active),118 nM (active),187 nM (active),
O=C(Cc1ccc(-c2ccc(OCCN3CCOCC3)cc2)cn1)NCc1ccccc1,9.3 nM (active),26.4 nM (active),66.2 nM (active),13.2 nM (active),16.6 nM (active),16.6 nM (active),4.2 nM (active),11.8 nM (active),469 nM (active),16.6 nM (active),7.4 nM (active),16.6 nM (active),132 nM (active),18.7 nM (active),41.8 nM (active),,37.2 nM (active),14.8 nM (active),,
CC[C@@H]1C(=O)N(C)c2cnc(Nc3ccc(C(=O)NC4CCC(N5CCN(CC6CC6)CC5)CC4)cc3OC)nc2N1C(C)C (stereo partly drawn),59 nM (active),1480 nM (active),743 nM (active),118 nM (active),132 nM (active),83.3 nM (active),,52.6 nM (active),8330 nM (active),,,187 nM (active),2640 nM (active),,,,74.3 nM (active),2960 nM (active),4180 nM (active),3320 nM (active)
CCC1=C[C@@H]2CN(C1)Cc1c([nH]c3ccccc13)[C@@](C(=O)OC)(c1cc3c(cc1OC)N(C)[C@@H]1[C@@](O)(C(=O)OC)[C@H](OC(C)=O)[C@]4(CC)C=CCN5CC[C@]31[C@@H]54)C2,4.7 nM (active),23.5 nM (active),1050 nM (active),52.6 nM (active),5.3 nM (active),7.4 nM (active),,8.3 nM (active),,14.8 nM (active),1.9 nM (active),,7430 nM (active),148 nM (active),18.7 nM (active),4.7 nM (active),26.4 nM (active),9.3 nM (active),23.5 nM (active),
CCN(CC)CCCCNc1ncc2cc(-c3cc(OC)cc(OC)c3)c(NC(=O)NC(C)(C)C)nc2n1,20900 nM (active),9350 nM (active),23500 nM (active),26400 nM (active),23500 nM (active),23500 nM (active),26400 nM (active),18700 nM (active),9350 nM (active),23500 nM (active),20900 nM (active),16600 nM (active),20900 nM (active),23500 nM (active),10500 nM (active),16600 nM (active),18700 nM (active),16600 nM (active),7430 nM (active),
O=c1[nH]nc(Sc2ncc([N+](=O)[O-])s2)n1-c1ccc2c(c1)OCCO2,7430 nM (active),2350 nM (active),2960 nM (active),6620 nM (active),2960 nM (active),7430 nM (active),2640 nM (active),5900 nM (active),2090 nM (active),2640 nM (active),5900 nM (active),1180 nM (active),2090 nM (active),2640 nM (active),1320 nM (active),6620 nM (active),4690 nM (active),7430 nM (active),2090 nM (active),
COc1ccc(-c2cc3c(C)nc(N)nc3n(C3CCC(OCCO)CC3)c2=O)cn1 (stereo not drawn),33.2 nM (active),11.8 nM (active),132 nM (active),41.8 nM (active),20.9 nM (active),187 nM (active),132 nM (active),23.5 nM (active),29.6 nM (active),66.2 nM (active),7.4 nM (active),148 nM (active),83.3 nM (active),662 nM (active),26.4 nM (active),26.4 nM (active),59 nM (active),372 nM (active),26.4 nM (active),
Nc1cc(C(F)(F)F)c(-c2cc(N3CCOCC3)nc(N3CCOCC3)n2)cn1,148 nM (active),296 nM (active),5900 nM (active),105 nM (active),209 nM (active),187 nM (active),235 nM (active),372 nM (active),1050 nM (active),,46.9 nM (active),1320 nM (active),3720 nM (active),743 nM (active),743 nM (active),209 nM (active),1050 nM (active),418 nM (active),1180 nM (active),
O=C(c1cncc(Br)c1)N1CCC(N2CCCC2)CC1,inactive,inactive,inactive,inactive,16600 nM (active),inactive,inactive,inactive,,inactive,,,,inactive,,,,inactive,inactive,
